# Results published in PubChem BioAssay (Tox21).
# Results filed as inconclusive are left out. A call without a number means that no potency is given here. Active and inactive are the calls of the source. Calls follow the shape of the dose curve; as a rule, active = well fitted cell-killing curve with a large enough effect in the repeat runs; inconclusive = weak or mixed curves; inactive = flat fitted curve, though single readings scatter.
# Experiment: qHTS assay to identify small molecule antagonists of the TGF-beta/Smad signaling pathway - cell viability counter screen (AID 1346824); also: nearly all actives have a fitted effect of over 50% in size
# Conditions: SBE-bla HEK293T viability, CellTiter-Glo luminescence; series mostly up to 76.8 µM
# Description: U.S. Tox21 Program National Center for Advancing Translational Sciences [NCATS] NIH Chemical Genomics Center [NCGC] U.S. Environmental Protection Agency [EPA] National Institutes of Environmental Health Sciences [NIEHS] National Toxicology Program [NTP] U.S. Food and Drug Administration [FDA] Tox21 Assay Overview: Transforming growth factor beta (TGF-beta) superfamily consists of a large number of structurally related dimeric proteins that act as hormones or local mediators in regulating a wide range of biological functions. This superfamily includes TGF-betas themselves, the bone morphogenetic proteins (BMPs) and the activins. These ligands induce oligomerization of serine/threonine receptor kinases and phosphorylate the cytoplasmic signaling molecules of Smad protein family. CellSensor SBE-bla HEK 293T cell line (Life Technologies, Carlsbad, CA), responsive to TGF-beta was used to screen Tox21 10K compound library for identification of agonists/antagonists of the Smad signaling pathway. This cell line contains a beta-lactamase reporter gene under control of the Smad binding element (SBE) stably integrated into HEK 293T cells. Also cytotoxicity of the compounds was tested in parallel by measuring the cell viability using CellTiter-Glo assay system in the same wells.
# Tox21 Assay Protocol Summary: SBE-bla HEK 293T cells were dispensed at 4,000/well in 5 uL of assay medium into black wall/clear-bottom 1536-well plates using a Multidrop Combi (ThermoFisher Scientific, Waltham, MA) dispenser. After the assay plates were incubated at 37 C and 5% CO2 for an overnight, 23 nL of compounds dissolved in DMSO, positive controls or DMSO only was transferred to the assay plate by a Pintool station (Kalypsys, San Diego, CA). Compound transfer was followed by the addition of 1 uL of 0.25 ng/mL TGF-beta1 or assay buffer using two separate tips of Flying Reagent Dispenser (FRD, Aurora Discovery, San Diego, CA). The assay plates were incubated at 37 C and 5% CO2 for 5 hr. One uL of LiveBLAzer B/G FRET substrate (Life Technologies) was added using a Flying Reagent Dispenser (FRD, Aurora Discovery, San Diego, CA) and the plates were incubated at room temperature for 2 hr. Fluorescence intensity (405 nm excitation, 460 nm and 530 nm emissions) was measured using an Envision plate reader (PerkinElmer, Shelton, CT). For cytotoxicity read, 4 uL of CellTiter-Glo reagent (Promega Corporation, Madison, WI) was added to each well of the assay plates using FRD. After 30 min incubation at room temperature, the luminescence intensity was measured using ViewLux plate reader (PerkinElmer).
row,SMILES,Potency
1,Nc1ccccc1Cl,inactive
2,O=C(CCN1CC1)OCC(CO)(COC(=O)CCN1CC1)COC(=O)CCN1CC1,inactive
3,Clc1cccc(N2CCNCC2)c1,inactive
4,C=CC1CC=CCC1 (stereo not given),inactive
5,O=[N+]([O-])c1cccc(O)c1,inactive
6,CCCSC(=O)N(CCC)CCC,inactive
7,Cc1cc(C)c(C(=O)P(=O)(C(=O)c2c(C)cc(C)cc2C)c2ccccc2)c(C)c1,inactive
8,CC1(C)C(=O)NC(=O)NC1=O,inactive
9,c1coc(-c2nc3ccccc3[nH]2)c1,inactive
10,CCOC(=O)C(c1c(O)c2ccccc2oc1=O)c1c(O)c2ccccc2oc1=O,inactive
11,CC(COc1ccc(Oc2ccccc2)cc1)Oc1ccccn1 (stereo not given),inactive
12,O=S(=O)(O)C(F)(F)C(F)(F)C(F)(F)C(F)(F)C(F)(F)C(F)(F)F,inactive
13,CCCSP(=O)(OCC)Oc1ccc(Br)cc1Cl (stereo not given),inactive
14,ClC(Cl)C(Cl)Cl,inactive
15,CC1(C(=O)Nc2ccc(O)c(Cl)c2Cl)CCCCC1,inactive
16,NC(=O)c1cc([N+](=O)[O-])cc([N+](=O)[O-])c1,inactive
17,N#CC(Cl)(Cl)Cl,inactive
18,N#Cc1ccncc1,inactive
19,O=[N+]([O-])c1ccc2c3c(cccc13)CC2,inactive
20,CCOP(=S)(OCC)SCSc1ccc(Cl)cc1,inactive

row,SMILES,Potency
1,C[C@]12CC[C@H]3[C@@H](CC=C4C[C@@H](O)CC[C@@]43C)[C@@H]1CC[C@@H]2O,inactive
2,CCOC(=O)N(C)C(=O)CSP(=S)(OCC)OCC,inactive
3,CNC(=O)Oc1c(C(C)(C)C)cc(C)cc1C(C)(C)C,inactive
4,COc1cccc2c1cc([N+](=O)[O-])c1c(C(=O)O)cc3c(c12)OCO3,inactive
5,CCC#N,inactive
6,COc1cc(OC)nc(Oc2cccc(Oc3nc(OC)cc(OC)n3)c2C(=O)O)n1,inactive
7,CC(C)CC(N(C)C)C1(c2ccc(Cl)cc2)CCC1 (stereo not given),inactive
8,COC(=O)C(c1ccccc1)C1CCCCN1 (stereo not given),inactive
9,Fc1cc(Br)ccc1CBr,inactive
10,Cc1coc2c1CCC(C)C2 (stereo not given),inactive
11,CC(CC(C#N)(c1ccccc1)c1ccccc1)N(C)C (stereo not given),inactive
12,Cc1cnc[nH]1,inactive
13,CCOP(=S)(OCC)SCSP(=S)(OCC)OCC,inactive
14,O=[N+]([O-])c1cc(Cl)c(Cl)c(Cl)c1,inactive
15,N#CCBr,inactive
16,C#CCN1C(=O)COc2cc(F)c(N3C(=O)C4=C(CCCC4)C3=O)cc21,inactive
17,O=NN1CCN(N=O)CC1,inactive
18,CNC(=O)Oc1cccc(C(C)C)c1,inactive
19,OC(c1ccc(F)cc1)(c1cncnc1)c1ccccc1Cl (stereo not given),inactive
20,CCCCP(CCCC)CCCC,inactive
